The whole screen tested about 55,000 compounds, of which about 530 (0.96%) were called active. About 7% were inconclusive and are not listed. Calls follow the shape of the dose curve; as a rule, active = well fitted cell-killing curve with a large enough effect; inconclusive = small, poorly fitted or top-dose-only effect; inactive = no such curve, though single readings can be large or run the other way. Shown is part of a subset that was picked to be rich in actives.
Potency is read from the fitted curve at half-maximal effect.

The assay is described as follows: qHTS Screen for Compounds that Selectively Target Cancer Cells with p53 Mutations: Cytotoxicity of p53 Null Cells at the Nonpermissive Temperature. Also: nearly all actives have a fitted effect of over 50% in size.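 As to activity, negative = cell killing: 0% = DMSO only and -100% = full killing by 100 µM tamoxifen.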 Particulars: H1299 p53-null (neo) cells, 39C, ATPlite viability, 24 h; series mostly up to 46.1 µM; activity, negative = cell killing: at the top concentration. The text has this: NIH Chemical Genomics Center [NCGC] NIH Molecular Libraries Screening Centers Network [MLSCN] MLSCN Grant: 1 X01 MH079844-01 Assay Submitter (PI): Dr. SUN, YI, University of Michigan NCGC Assay Overview: Synthetic Lethal Screen for Compounds to Kill Cancer Cells with p53 Mutation. Tumor suppressor gene p53 serves as a major cellular barrier against tumorigenesis. […] The goal of this screening is to identify small molecule probes that selectively kill cancer cells with mutations in p53. This screening was carried out using two lines of H1299 lung cancer cells. The H1299-p53 A138V line express a temperature sensitive p53 mutant (p53ts) in which the mutant p53 protein (A138V) is in the mutant confirmation when grown at 39C (the nonpermissive temperature) and in the wild type conformation when grown at 32C (the permissive temperature). A H1299-neo line (p53 null) grown at both 39C and 32C were used as counter-screens to filter out false positive associated with temperature shifting. The small molecular compounds that selectively target mutant p53-containing cancer cells were selected as candidate probes for further study. A cytotoxicity assay based on the measurement of ATP contents in cells was used in this screen. Concentration-responses of all the compounds in the library collection were determined in qHTS using the cell lines and temperature conditions as above.
NCGC Assay Protocol Summary: Both the H1299-p53A138V and H1299-neo cell lines were provided by Dr.Yi Sun, a PI at the University Michigan. The cells were maintained and cultured at 37C. The resuspended frozen cells were used to plate the cells in the 1536-well assay plates at a density of 600 cells per well in 5 ul medium. The assay plates with the cells were incubated at 37C for 16 to 30 hours before the experiments. The library compounds in DMSO solution were added to the cells in assay plates and incubated 24 hours at 39C (for mutant p53 conformation) or 32C (for normal p53 conformation as control). An ATP_lite assay kit (PerkinElmer) was used to determine the cell viability. Tomaxifen (100uM) was used as the positive control for cell killing. Data were normalized to the controls for basal activity (DMSO only) and 100% killing (100uM tamoxifen). AC50 values were determined from concentration-response data modeled with the standard Hill equation. P53 assay protocol: 1. Reagent; 5 uL H1299-p53A138V or H1299-neo cell cells/well 2. Time; overnight; 37C incubation 3. Compounds; 23 nL; 5.9 nM to 46 uM 4. Controls; 23 nL; Tamoxifen 100 uM 5. Time; 24 hr; 39C incubation 6. Reagent; 3 uL; ATP_Lite reagent 7. Time; 20 min; Room Temperature 8. Detection; Luminescence; Viewlux plate reader Keywords: p53, synthetic lethal, cancer, cell viability, cytotoxicity, H1299 cell line, luminescence, MLSMR, MLSCN, NIH Roadmap, qHTS, NCGC
On the technique in general: Quantitative high-throughput screening tests each substance at several concentrations.
With `CC(=O)c1ccc(NC(=O)c2nc3nc(C)cc(C(F)F)n3n2)cc1`, the “activity, negative = cell killing” value was 11.3% (inactive).

For `COc1ccc(S(=O)(=O)NCC(c2ccco2)N2CCOCC2)cc1` (configuration not stated), the “activity, negative = cell killing” value is 5.2% (inactive).

In the case of `Cc1nn(Cc2ccc(F)cc2)c(C)c1NC(=O)c1cc(CC(C)C)on1`, the “activity, negative = cell killing” value was 2.53% (inactive).

With `Cc1ccccc1CNC(=O)C(=O)NCC(c1cccs1)S(=O)(=O)c1cccs1` (configuration not stated), the “activity, negative = cell killing” value is 35.3% (inactive).

On to `Cc1ccccc1C(=O)Nc1cc(C)c(O)c(-c2nc3ccccc3o2)c1`, for which the “activity, negative = cell killing” value is -18% (inactive).

With `COc1ccc(C2(CNC(=O)C(c3ccccc3)c3ccccc3)CCOCC2)cc1OC`, the “activity, negative = cell killing” value was -10.5% (inactive).

Turning to `Clc1ccc(-n2nnnc2-c2cnc(-c3ccccn3)nc2-c2cccs2)cc1`, the “activity, negative = cell killing” value is -18.6% (inactive).

Take `COCCn1c(SCC(=O)c2cc(C)ccc2C)nc2cc(C(=O)NC3CCCC3)ccc2c1=O`: the “activity, negative = cell killing” value was 10.6% (inactive).

Consider `CC1=CC(=C(C#N)c2nc3ccccc3s2)C=C(C)N1c1ccc(F)cc1F`, for which the “activity, negative = cell killing” value was 34.3% (inactive).

Turning to `COc1ccc2c(c1)c(N1CCCC1=O)c(C(=O)Nc1ccccc1C(F)(F)F)n2C`, the “activity, negative = cell killing” value is -2.55% (inactive).

As for `Cc1ccc(-c2nc(S(=O)(=O)c3ccc(C)cc3)c(N3CCCCCC3)o2)cc1`, the “activity, negative = cell killing” value is 3.17% (inactive).

Consider `COc1ccccc1Nc1c2c(nc3ccc(NC(=O)/C=C/c4cc(OC)c(OC)c(OC)c4)cc13)CCCC2`, for which the Potency is 10 µM (active).

As to `Cc1nn2c(=O)cc(COC(=O)c3cccc(NC(=O)COc4ccccc4Cl)c3)nc2s1`, the Potency was 6.31 µM (active).

With `CSc1nc(Nc2ccc(F)cc2)cc(-c2ccccc2)n1`, the Potency is 15.8 µM (active).

Take `COc1ccc(-c2cc(C(=O)Nc3sc4c(c3C(N)=O)CCCC4)no2)cc1`: the “activity, negative = cell killing” value is -15.4% (inactive).

Take `COc1ccc(OCC(=O)Nc2cccc(C(=O)OCc3cc(=O)n4nc(C)sc4n3)c2)cc1`: the “activity, negative = cell killing” value was -1.29% (inactive).

For `COc1cccc2c1cc1c(=O)n(CC(=O)N3CCN(c4cccc(Cl)c4)CC3)nc(C)n12`, the “activity, negative = cell killing” value was -8.53% (inactive).

With `CCOC(=O)CSC1=Nc2ccccc2C2=NC(CCC(=O)NCc3ccc(F)cc3)C(=O)N12` (configuration not stated), the “activity, negative = cell killing” value was -3.67% (inactive).

Take `COc1ccc(NC(=O)CN2C(=O)C(c3ccccc3)=NC23CCCCCC3)cc1OC`: the “activity, negative = cell killing” value was 23.8% (inactive).

For `COc1ccccc1NC(=O)c1cc(S(=O)(=O)NCCc2ccccc2)ccc1F`, the “activity, negative = cell killing” value is 10.5% (inactive).

In the case of `CN(C(=O)c1c(Cl)cnn1C)C12CC3CC(CC(C3)C1)C2`, the activity, negative = cell killing was 17.1% [at 1.84 µM] (inactive).

As for `COc1ccc(-c2csc(NC(=O)COC(=O)Cc3ccc(Cl)cc3Cl)n2)cc1`, the “activity, negative = cell killing” value was 9.52% (inactive).

Consider `Cc1ccc(O)c(NC(=O)CCS(=O)(=O)c2nc(-c3ccc4c(c3)OCO4)cc(C(F)(F)F)n2)c1`, for which the “activity, negative = cell killing” value is 68.3% (inactive).

For `COc1ccc(CCNc2nc(-c3ccc(F)cc3)cc(C(F)(F)F)n2)cc1OC`, the “activity, negative = cell killing” value was -13.6% (inactive).

On to `Cc1cc(C)cc(OC(C)C(=O)Nc2nc3c(s2)CCCC3)c1` (configuration not stated), for which the “activity, negative = cell killing” value was 7.6% (inactive).

With `CCC1CCCCN1C(=S)Nc1ccc(SC(F)F)cc1` (configuration not stated), the “activity, negative = cell killing” value was -0.151% (inactive).

For the compound `CCOCN(C(=O)Cn1c(C(C)O)nc2ccccc21)c1c(C)cccc1CC` (configuration not stated), the “activity, negative = cell killing” value is 21.6% (inactive).

Take `Cc1cc2n(n1)C(c1cc(C(C)(C)C)c(O)cc1O)Nc1ccccc1-2` (configuration not stated): the “activity, negative = cell killing” value is -1.76% (inactive).

For the compound `COc1cc(Cl)c(C)cc1NC(=O)CCc1nc2cccnc2n1Cc1cccs1`, the “activity, negative = cell killing” value is 22.6% (inactive).

For `CCOc1ccc(NC(=O)c2ncoc2-c2ccco2)cc1`, the Potency is 5.01 µM (active).

Regarding `O=C(CSc1nc2c(c(=O)[nH]1)CN(Cc1ccc(F)cc1)CC2)Nc1ccccc1Cl`, the “activity, negative = cell killing” value is -2.2% (inactive).

In the case of `Cc1ccccc1CSc1nc2c([nH]c3ccccc32)c(=O)n1C`, the “activity, negative = cell killing” value was 12.6% (inactive).

On to `O=C(CSc1ccc(C(F)(F)F)cc1[N+](=O)[O-])NCCOc1ccccc1`, for which the “activity, negative = cell killing” value is 3.3% (inactive).

For `Cn1c(=O)c(=O)n(C)c2cc(NC(=O)c3ccccc3Br)ccc21`, the “activity, negative = cell killing” value was -25.1% (inactive).

As for `O=[N+]([O-])c1ccc(N2CCN(S(=O)(=O)c3ccccc3)CC2)cc1N1CCc2ccccc2C1`, the “activity, negative = cell killing” value was 39.8% (inactive).

Regarding `Cc1cc[n+](-c2[nH]c(=O)sc2/C=N/NC(=O)c2ccccc2[O-])cc1C`, the “activity, negative = cell killing” value is 21.4% (inactive).

Take `CCc1ccccc1N(C)C(=O)C1CCCN(c2ncnc3onc(-c4ccc(F)cc4)c23)C1` (configuration not stated): the “activity, negative = cell killing” value is -13.8% (inactive).

With `O=C(CN1C(=O)CCn2nc(-c3ccccc3)cc21)NCc1ccccc1`, the “activity, negative = cell killing” value is -23.9% (inactive).

For the compound `O=C(COC(=O)CSc1nnc(-c2ccc(Cl)cc2)o1)Nc1cc(Cl)cc(Cl)c1`, the “activity, negative = cell killing” value is 0.272% (inactive).

As to `Cc1ccc(C)c(Cn2c(CCCNC(=O)C3CCCCC3)nc3ccccc32)c1`, the “activity, negative = cell killing” value was 9.17% (inactive).

For `CCOc1cccc2c1N[C@@H](c1ccc(C(=O)O)cc1)[C@H]1CC=C[C@@H]21`, the “activity, negative = cell killing” value was 2.51% (inactive).

For the compound `CCOC(=O)c1ccc(NC(=O)Cn2cc(S(=O)(=O)Cc3ccccc3F)c3ccccc32)cc1`, the “activity, negative = cell killing” value is -3.04% (inactive).

`c1ccc(-c2noc(-c3cccs3)n2)nc1`: the Potency was 14.1 µM (active).

As to `Cc1ccc(N(CC(=O)NCC(C)c2ccccc2)S(=O)(=O)N(C)C)cc1` (configuration not stated), the “activity, negative = cell killing” value is 9.74% (inactive).

Take `C/C(CC(=O)Nc1ccc(Cl)cc1)=N\NC(=O)C(=O)NCCO`: the “activity, negative = cell killing” value is -7.37% (inactive).

For the compound `Cc1ccccc1CNC(=O)CSc1nnc(C)c2c(C)n(-c3ccccc3)nc12`, the “activity, negative = cell killing” value was 30.6% (inactive).

Consider `Cc1cc(C)cc(NC(=O)CSc2nc(=O)n(CCN3CCOCC3)c3c2CCC3)c1`, for which the “activity, negative = cell killing” value was 13.2% (inactive).
